Laboratory results as given in publication PMC5540273 (PLoS ONE, 2017).
Several values for one entry are separate records, joined by “and”; a condition that tells them apart may be missing. Equal values may be shown once. Read-outs that look alike come from different tables or passages of the source.

Legend:
Conditions in all cases: concentration: 1 μM, replicates: in singlicate, n = 1
SRPK3 = system: SRPK3
STK16 = system: STK16
STK33 = system: STK33
STK35 = system: STK35
STK36 = system: STK36
STK39 = system: STK39
SYK = system: SYK
SgK110 = system: SgK110
TAK1 = system: T1, TAK1
T1 construct: gene MAP3K7

TAOK1 = system: TAOK1
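Note: KINOMEscan kinase panel screen.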

SMILES	%Inh (SRPK3) [%]	%Inh (STK16) [%]	%Inh (STK33) [%]	%Inh (STK35) [%]	%Inh (STK36) [%]	%Inh (STK39) [%]	%Inh (SYK) [%]	%Inh (SgK110) [%]	%Inh (TAK1) [%]	%Inh (TAOK1) [%]	%Inh (SRPK3; 1 µM)	%Inh (STK16; 1 µM)	%Inh (STK33; 1 µM)	%Inh (STK39; 1 µM)	%Inh (SYK; 1 µM)	%Inh (TAK1; 1 µM)	%Inh (TAOK1; 1 µM)	%Inh (STK35; 1 µM)	%Inh (STK36; 1 µM)	%Inh (SgK110; 1 µM)
COc1cc2c(cc1OCCN1CCN(C)CC1)ncc1c3ccc(C#N)cc3[nH]c21	0	10	25	0	0	11	8	0	90.6	0										
CNc1ncnc2[nH]ncc12 [SKF-18355]	10	0	0	0	0	9	22	0	0	0										
Fc1ccc(-c2nn3c(OCC(F)(F)F)cccc3c2-c2ccncc2)cc1 [GW514784]	0	3	0	0	0	3	1	0	6	0										
O=C1NC(=O)C(N2CCc3ccccc32)=C1c1cccc(Cl)c1 [SB-408010]	31	26	0	19	16	54	0	1	21	0										
CCc1ccnc(/C=C/c2n[nH]c3cc(Sc4ccccc4C(=O)NC)ccc23)c1	14	0	4	0	12	0	0	47	1	0										
Nc1nccc(-c2c(-c3ccc(F)cc3)ncn2C2CCN(CC(F)(F)F)CC2)n1 [SB-236560]	6	0	0	0	26	0	0	0	21	0										
N#Cc1ccc(-c2cc(-c3c[nH]nc3-c3ccccn3)ccn2)cc1 [GW693028]	14	0	4	0	0	16	5	5	0	0										
NCCNS(=O)(=O)c1ccc(-c2ccnc3[nH]ccc23)cc1 [GSK977617]				0	0			0			67% and 37%	80% and 68%	85% and 71%	0% and 13%	32% and 15%	75% and 65%	54% and 40%			
NS(=O)(=O)c1cccc(-c2ccc3nccc(-c4cccc(S(N)(=O)=O)c4)c3c2)c1 [GW867253]	23	12	0	0	0	0	1	0	6	2										
Cn1ccc2ncnc(Oc3ccc(NC(=O)Nc4ccncc4)c(Cl)c3)c21	0	10	0	0	5	100	3	30	0	0										
COCCNC(=O)c1ccc(-c2cc(C(=O)NC3CC3)cc(F)c2C)cc1 [GW868318]	20	0	10	0	2	16	1	21	14	29										
CC(=O)Nc1ccc(COc2ccc(Nc3ccnc4cc(-c5ccccn5)ccc34)cc2)cc1.Cl [GW440148]	0	23	0	0	0	13	0	0	0	0										
Cc1cccc(Cn2ccn3c(=O)cc(N4CCOCC4)nc23)c1 [GSK2297542]	0	61	0	0	0	0	22	0	13	0										
C[C@@H](Oc1cc(-n2cnc3ccc(NC(=O)NC(C)(C)C)cc32)sc1C(N)=O)c1ccccc1Cl [GSK346294]	0	22	0	0	0	0	34	0	0	0										
COC(=O)Nc1nc2cc(Oc3ccc(NC(=O)Nc4cc(F)ccc4F)cc3)ccc2[nH]1.Cl [GW701424]	0	0	0	0	0	7	0	0	8	0										
Nc1nc(-c2ccc3c(N)n[nH]c3c2)cc(N2CCCC2)n1 [GSK2227430]	0	8	0	0	0	0	0	0	0	0										
NS(=O)(=O)CCc1cccc(Nc2nccc(-c3c(-c4cccc(NC(=O)c5c(F)cccc5F)c4)nn4ccccc34)n2)c1 [GSK336735]	55	28	0	90.7	99.9	1	74	0	27	73										

SMILES	%Inh (SRPK3) [%]	%Inh (STK16) [%]	%Inh (STK33) [%]	%Inh (STK35) [%]	%Inh (STK36) [%]	%Inh (STK39) [%]	%Inh (SYK) [%]	%Inh (SgK110) [%]	%Inh (TAK1) [%]	%Inh (TAOK1) [%]	%Inh (SRPK3; 1 µM)	%Inh (STK16; 1 µM)	%Inh (STK33; 1 µM)	%Inh (STK39; 1 µM)	%Inh (SYK; 1 µM)	%Inh (TAK1; 1 µM)	%Inh (TAOK1; 1 µM)	%Inh (STK35; 1 µM)	%Inh (STK36; 1 µM)	%Inh (SgK110; 1 µM)
O=c1cc(N2CCOCC2)nc2n(Cc3cccc(C(F)(F)F)c3)ccn12 [GSK2297543]	0	0	0	0	0	0	27	0	0	0										
CSc1ccc(-c2cc3ncnc(SCC(=O)O)c3s2)cc1	0	2	8	0	0	0	15	0	18	0										
N#Cc1c(N2CCOCC2)sc(-c2ccn[nH]2)c1-c1ccc(Cl)cc1	0	33	10	0	0	17	16	0	14	0										
Cc1cccc(-c2nc(-c3ccc(S(C)(=O)=O)cc3)sc2-c2ccncc2)c1	10	19	0	3	30	15	25	2	3	0										
Cl.Cl.Cl.Fc1ccc(-c2ncn(C3CCNCC3)c2-c2ccnc(Nc3ccccc3)n2)cc1 [SB-238039]											11% and 26%	5% and 0%	0% and 12%	18% and 0%	8% and 3%	24% and 46%	88% and 57%	2% and 0%	97.9% and 93%	35% and 0%
CCn1cnc2c(N)ncnc21 [GW345098]	18	12	10	0	5	0	3	0	4	16										
CC(C)Oc1ccc2c(-c3ccnc(Nc4ccc(N5CCN(C)CC5)cc4)n3)cnn2n1 [GW696155]	79	98.8	81	45	70	89	10	29	56	76										
c1ccc(-c2cc(-c3c[nH]nc3-c3ccccn3)ccn2)cc1 [GW576604]	0	0	8	0	0	2	6	0	16	0										
O=C(c1ccc(-c2cc(-c3c[nH]nc3-c3ccccn3)ccn2)cc1)N1CCOCC1 [GW812171]	4	0	0	0	2	18	0	32	10	0										
O=C(NCCNc1ccnc(Nc2ccc(F)cc2)n1)c1cc2ccccc2s1 [GSK1379874]	0	5	0	0	0	0	36	0	0	0										
O=C(NOCC1CC1)c1ccc(F)c(F)c1Nc1ccc(I)cc1Cl	7	0	0	0	0	0	0	0	11	0										
COc1ccc(Nc2nccc(N3CCC(NC(=O)Nc4cc(C)ccc4C)C3)n2)cc1 (stereo not drawn) [GSK1379741]	0	7	0	0	100	9	0	0	0	0										
O=C(NCCNc1ccnc(Nc2ccc(F)cc2)n1)Nc1ccccc1F [GSK1379880]	2	4	0	0	48	3	26	55	0	0										
Cc1nnc(-c2ccc3ncc(-c4ccc(S(C)=O)cc4)n3c2)o1 (stereo not drawn)	0	0	1	1	9	25	0	0	8	0										
COc1cc(Nc2nccc(N3CCC(NC(=O)c4cccc(NC(C)=O)c4)C3)n2)cc(OC)c1OC (stereo not drawn) [GSK1379754]	16	64	2	0	0	0	39	2	0	0										
CC(C)(CN)c1nc(-c2ccc(Cl)c(O)c2)c(-c2ccncc2)[nH]1.O=C(O)C(F)(F)F [SB-477794]	0		52					0				18% and 0%		42% and 20%	13% and 28%	62% and 75%	2% and 16%	59% and 62%	86% and 87%	
